Sampled rows, rich in hits. Any-hit rate of the full collection: about 7.7%.
HCMV antiviral: human cytomegalovirus inhibition. HFF cells, HCMV-luciferase reporter, 72 h; active compounds read low. activity change, negative = inhibition, % at 57.5 µM. 410,000 tested, 4.5% active; in the data active = activity change below about -60%; inconclusive = no clear call, values can overlap the other calls; inactive = above about -39%
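Two-dose cell screen: HFF monolayers treated with compounds and infected with luciferase-expressing HCMV at 1 PFU/cell, 72 h at 37C, then lysed for luciferase measurement.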
TbPYK inhibitor: T. brucei pyruvate kinase inhibition | Q57TT1 | TbPYK enzyme, Kinase-Glo Plus ATP luminescence, 45 min | Potency, µM (titrated, usually from 76.8 µM), for the others: top-dose activity, negative = inhibition, usual class: inhibitors | 410,000 tested, 0.12% active; also: potency is read from the fitted curve at half-maximal effect; nearly all actives have a fitted effect of over 50% in size
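TbPYK + substrate in 50 mM TEA pH 7.2, 100 mM KCl, 10 mM MgCl2, 0.05% BSA, 0.01% Tween-20; cpd pinned; ADP 130 uM final; 45 min RT; Kinase-Glo Plus 10 min; luminescence endpoint.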
Sm TGR block: blocks Schistosoma mansoni thioredoxin glutathione reductase; Q962Y6; purified TGR, DTNB reduction, TNB absorbance 405 nm; Potency, µM (top dose mostly 114 µM), for the others: at the highest dose activity change, negative = inhibition, usual class: inhibitors; 360,000 tested, 3% active; also: potency is read from the fitted curve at half-maximal effect; nearly all actives have a fitted effect of over 60% in size
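First, TGR (20 nM dispensed) and NADPH were mixed with compound. Second, a 15 min room-temperature incubation followed. Third, further NADPH and then DTNB were added to start the reaction. Finally, TNB absorbance was monitored kinetically.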
FMDV antiviral: blocks foot and mouth disease virus; FMDV antiviral cell-based qHTS; Potency, µM (series often up to 57.9 µM), without a hit: top-dose activity change, negative = inhibition, hits mostly inhibitors; 410,000 tested, 1.2% active; calls by dose curve; tested in HEK293T cells; also: read-out not given here; potency is read from the fitted curve at half-maximal effect; nearly all actives have a fitted effect of over 45% in size
FBPA Giardia inh: blocks Giardia fructose-bisphosphate aldolase activity; A8B2U2; purified Giardia FBPA; Potency, µM (titrated, usually from 59.6 µM), inactives show at the top dose activity, negative = inhibition, usual class: inhibitors; 290,000 tested, 0.71% active; also: potency is read from the fitted curve at half-maximal effect; nearly all actives have a fitted effect of over 55% in size
Target sequence (A8B2U2 whole entry, looked up): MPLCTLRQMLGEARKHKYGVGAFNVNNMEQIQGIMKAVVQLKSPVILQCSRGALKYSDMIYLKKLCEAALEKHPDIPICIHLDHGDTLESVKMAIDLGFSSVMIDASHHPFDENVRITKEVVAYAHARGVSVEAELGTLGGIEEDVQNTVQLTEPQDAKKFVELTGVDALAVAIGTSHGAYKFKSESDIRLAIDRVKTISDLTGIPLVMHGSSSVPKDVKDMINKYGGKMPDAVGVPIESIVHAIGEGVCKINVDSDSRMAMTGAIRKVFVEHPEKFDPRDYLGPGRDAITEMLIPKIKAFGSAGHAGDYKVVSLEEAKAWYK
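Giardia FBPA (40 nM reagent) was preincubated 10 min at RT with compound (up to 57.5 uM final), then substrate plus GAPDH/TPI/NAD/arsenate coupling system with diaphorase/resazurin was added; resorufin fluorescence (525/598 nm) was read after 20 min.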
RE007 growth inh: less growth of the S. pombe RE007 Vpr strain; S. pombe RE007 Vpr strain, BacTiter-Glo ATP luminescence, 24 h; Potency, µM (doses to about 92.2 µM), without a hit: at the highest dose activity change, negative = less growth, hits mostly inhibitors; 360,000 tested, 0.21% active; active = well fitted falling curve with a large enough effect; inconclusive = small, poorly fitted or top-dose-only effect; inactive = no such curve, though single readings can be large or run the other way; also: potency is read from the fitted curve at half-maximal effect; nearly all actives have a fitted effect of over 50% in size
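Fission yeast RE007 carrying one integrated HIV-1 vpr copy, seeded at OD 0.01 in PMG+AL medium with 23 nL pinned compound. Grown 24 h at 30 degrees; viability read by BacTiter-Glo luminescence after 5 min.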
An asterisk follows results filed as active; ? = inconclusive; . = no result shown; ! = not active in a repeat; [ ] = dose if it differs, or a comment. Unless noted, calls follow the shape of the dose curve; as a rule, active = well fitted curve in the direction sought with a large enough effect; inconclusive = small, poorly fitted or top-dose-only effect, or another doubt; inactive = no such curve, though single readings can be large; an effect the other way counts as inactive or inconclusive. % is scaled to controls: 0 for no effect and ±100 for the full control effect.

SMILES	HCMV antiviral	TbPYK inhibitor	Sm TGR block	FMDV antiviral	FBPA Giardia inh	RE007 growth inh
Cc1ccc(NC(=O)c2ccc(Cl)c(N3C(=O)C=CC3=O)c2)cc1	-12	?	0.56µM*	40µM*	-29%	?
CCOC(=O)C(O)(c1ccc(N=c2ccccn2C)cc1)C(F)(F)F (stereo unspecified)	29	-4%	2%	-9%	4%	-5%
Cc1cc(C)nc(NN=C2CCCC2)n1	2	2%	1%	-23%	?	5%
CCCN[C@@H](C)C(=O)Nc1c(C)csc1C(=O)OC	.	-6%[33.2 µM]	.	.	-2%[21.7 µM]	.
COc1ccccc1C(=O)Nc1c(C(=O)NC(C)(C)C)oc2ccccc12	-71*	-3%	8%	0%	.	.
CC1=Nc2cccc3cccc(c23)N1	-26	-10%	40µM*	-25%	6%	-25%
Cc1ccc(-c2nnc(-c3ccccc3)c(-c3ccccc3)n2)cc1	?	0%	-9%	-5%	0%	-8%
COc1cc(-c2ccc(C(F)(F)F)cn2)cc2c1OCCN(S(=O)(=O)C[C@]13CC[C@H](CC1=O)C3(C)C)C2	.	.	.	6%	.	.
CN(C)c1cc(NC(=O)CNC(C)(C)CC(C)(C)C)c2ccccc2n1	-60*	6%	0%	-26%	?	-17%
O=C(NCCC1=CCCCC1)c1ccc(Cl)c(S(=O)(=O)N2CCOCC2)c1	-66*	-7%	2%	?	-3%	18%
CCc1ccc2nc(N3CCC(C(=O)NCCC(C)C)CC3)sc2c1	82	-12%	-4%	27%	.	.
CC(=O)c1ccc(C(=O)N2CCCC(C(=O)c3ccc(Cl)cc3)C2)s1 (stereo unspecified)	11	2%	0%	0%	.	-4%
COc1cccc(C(=O)NCC(c2cccnc2)N2CCN(c3ccccc3OC)CC2)c1 (stereo unspecified)	.	-1%	-36%	35µM*	-25%	7%
CCOc1ccc(NC(=O)Nc2nnc(N3CCCCC3C)s2)cc1 (stereo unspecified)	-7	-7%	-18%	?	.	.
CN(c1ccccc1)S(=O)(=O)c1ccc(NC(=O)c2ccc(-c3ccccc3)cc2)cc1	-96*	1%	-15%	?	-3%	5%
CCCc1nc2cc3c(cc2[nH]1)n(C)c(=O)n3C	22	-1%	22µM*	25%	?	-11%
CC(=O)c1cn(CC(=O)Nc2cccc(C)c2C)c2ccccc12	-70*	5%	5%	?	3%	13%
Clc1ccccc1OCCSc1nnc(-c2cccs2)o1	-7	-2%	-13%	12%	.	.
COc1cc(/C=C/c2[nH]c(=O)[nH]c(=O)c2[N+](=O)[O-])ccc1OCCC(C)C	-24	-12%	-6%	28µM*	8%	15%
O=C(c1cc(COc2ccc(F)cc2F)on1)N1CCN(C(=O)c2ccco2)CC1	-38	-3%	25µM*	-44%	.	-13%
CC(C)CN(c1ccccc1)S(=O)(=O)c1nnc(NC(=O)c2ccco2)s1	?	4%	35µM*!	9%	17%	11%
c1ccc(N2CCN(c3ncnc4c3nc3n4CCCC3)CC2)cc1	-68*	-3%	4%	14µM*	.	.
CC[C@@]1(O)C(=O)OCc2c1cc1n(c2=O)Cc2cc3c([N+](=O)[O-])cccc3nc2-1	.	-7%	.	.	.	.
O=C(O)Cc1sc(N/N=C\c2ccncc2)nc1-c1ccccc1	62	-18%	0.25µM*	-1%	0%	20%
COC(=O)c1ccccc1NC(=O)c1c(C)oc2ncn(C)c(=O)c12	-91*	5%	-1%	12%	.	.
SMILES	HCMV antiviral	TbPYK inhibitor	Sm TGR block	FMDV antiviral	FBPA Giardia inh	RE007 growth inh
C[C@]12C(=O)N(c3cccc(F)c3)C(=O)N1[C@H]1c3ccccc3OC[C@@H]1[C@H]2c1ccccc1	?	-11%	.	-20%	.	-11%
O=C(O)Cc1sc(Nc2ccccc2)nc1-c1ccccc1	7	-1%	-16%	22%	.	.
O=C(Nc1ccc(F)cc1)c1nn(-c2ccccc2)c(=O)cc1Cl	-100*	1%	.	22µM*	4%	10%
CC(/C=N/n1c(-c2cccnc2)n[nH]c1=S)=C\c1ccccc1	-77*	?	17%	0%	.	11%
CCCC(=O)OC[C@H]1CN([C@H](C)c2ccccc2)S(=O)(=O)c2c(F)cccc2O1	-3	.	.	.	.	.
Cc1cccc(N2CCN(C(=O)CN3C(=O)COc4ccc(S(=O)(=O)N5CCCCCC5)cc43)CC2)c1C	-73*	2%	-4%	-22%	.	.
CC[C@@H](C)[C@@H](C(=O)N1CCN(C(=O)OC(C)(C)C)CC1)n1cc(CCCCNC(=O)OC(C)(C)C)nn1	-27	1%	-9%	13µM*	6%	-14%
O=C(CN1CCCCCCC1)Nc1cccc(Cl)c1Cl	-65*	3%	8%	-4%	2%	-11%
COP(=O)(Cc1ccc(C#N)o1)OC	5	1%	22µM*	8%	2%	10%
CCOc1ccc(C(=O)Nc2cccc(OCc3cc(=O)n4cc(C)sc4n3)c2)cc1	10	-6%	3%	0%	.	.
CCCSP1(=S)NCCCO1 (stereo unspecified)	-101*	0%	0%	-8%	-3%	11%
Cc1c(Cl)cccc1-n1c(-c2cccnc2)n[nH]c1=S	-7	7.1µM*	-1%	-11%	-9%	-9%
Cc1nn(CCCC(=O)NCCc2ccccc2)c(=O)c2nccn12	-98*	-4%	4%	3%	5%	4%
CCOC(=O)c1c(-c2ccccc2)csc1NC(=O)CCN1C(=O)c2ccccc2C1=O	23	13%	-1%	1%	-1%	.
Cc1ccc(C)n1C1C(=O)N(Cc2ccc(C(F)(F)F)cc2)c2ccc(Cl)cc21 (stereo unspecified)	-4	.	.	.	.	.
C=CCC(Nc1ccccc1)C12C=CC(O1)C(C(=O)OC)=C2C(=O)OC (stereo unspecified)	125	-14%	6.3µM*	?	-3%	-4%
O=C1NC(=S)S/C1=C\C=C\c1ccc([N+](=O)[O-])o1	-100*	-19%	2.2µM*	?	-20%	40µM*
COc1ccc(-c2noc(CSCC(=O)Nc3cc(OC)c(OC)c(OC)c3)n2)cc1OC	3	-4%	1%	-9%	.	.
CCC[C@@H]1C[C@@]1(CCC)C(NP(=O)(c1ccccc1)c1ccccc1)c1ccc(Cl)cc1 (stereo partly specified)	.	.	.	.	-3%	.
CCSc1nnnn1-c1ccccc1	8	-6%	0%	0%	-2%	-6%
Cc1ccc(C(=O)NCC(=O)OCc2cc(=O)n3ccsc3n2)cc1	-7	0%	0%	-19%	.	.
CC[C@]1(c2ccccc2)C(=O)N(C(=O)OC)N1C(=O)OC	-19	8%	2.2µM*	-10%	-11%	3%

Screening data as filed in PubChem.
